Shown are actives, neighbours in structure and some others; about 4.8% of the full set was active somewhere.
HepG2 tox: counter-screen for TGF-b inhibitors: cytotoxicity in HepG2 cells; HepG2 CAGA-GFP viability, ATP luminescence, 18 h; Potency, µM (titrated, usually from 46.1 µM), hits mostly cytotoxic; 410,000 tested, 0.76% active; AID 588856
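CellTiter-Glo luminescence gave cytotoxicity after 18 hours at 37 degrees C. The cells were HepG2 CAGA-GFP in 1% FBS DMEM, stimulated with 500 pg/mL TGF-beta after compound addition. %Activity was normalised to no-cell wells (complete cell-killing) and DMSO (no toxicity), and curves were fitted and classified.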
S2 tox: reduces viability in counter-screen for ATXN expression inhibitors; S2 cells (HEK-293 line with an ATXN2-luciferase reporter) viability, CellTiter-Fluor protease fluorescence, 24 h; Potency, µM (top dose mostly 56.7 µM), hits mostly cytotoxic; 400,000 tested, 0.49% active; further: nearly all actives have a fitted effect of over 40% in size
D3 antag: antagonists of human D3 dopamine receptor. P35462. D3R cells, DiscoveRx beta-arrestin luminescence, antagonist mode; hits give low values. max response, negative = inhibition, %. 360,000 tested, 2.5% active; in the data active means max response below about -50%; inconclusive means no clear call, values can overlap the other calls
Target sequence (P35462 whole entry, looked up): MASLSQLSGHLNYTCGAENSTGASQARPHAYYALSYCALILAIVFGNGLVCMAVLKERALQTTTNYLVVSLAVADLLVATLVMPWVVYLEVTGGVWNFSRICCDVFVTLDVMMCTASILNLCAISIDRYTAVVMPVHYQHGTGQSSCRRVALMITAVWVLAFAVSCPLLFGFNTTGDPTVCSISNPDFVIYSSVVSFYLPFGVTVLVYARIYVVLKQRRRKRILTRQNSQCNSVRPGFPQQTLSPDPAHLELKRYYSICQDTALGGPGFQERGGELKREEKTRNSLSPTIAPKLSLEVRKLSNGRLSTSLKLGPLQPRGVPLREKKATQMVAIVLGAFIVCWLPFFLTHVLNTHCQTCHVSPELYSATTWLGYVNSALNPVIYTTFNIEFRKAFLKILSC
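Cells plated overnight at 1500 cells/well, then exposed to library compounds with dopamine controls for 90 minutes at 37 degrees C. DiscoveRx reagent added for 30–60 minutes at room temperature; luminescence read, quantitative HTS format.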
TGFb SMAD3 inh: blocks TGF-b signaling; Potency, µM (highest dose often 46.1 µM), usual class: inhibitors; 410,000 tested, 1.2% active; HepG2 CAGA-GFP TGF-b/SMAD3 reporter, GFP fluorescence, 18 h; TGF-beta stimulated, 500 pg/mL final; AID 588855; further: nearly all actives have a fitted effect of over 65% in size
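Smad-responsive CAGA-GFP expression was quantified in HEPG2 cells exposed to compounds and 500 pg/mL final TGF-beta for 18 h at 37 degrees C; unstimulated wells defined full inhibition.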
D3 ag: D3 dopamine receptor (human) agonism; P35462; D3R DiscoveRx beta-arrestin cells, luminescence, 90 min; max activation, %; 410,000 tested, 0.58% active; AID 652048; in the data active means max activation above about 30%
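Agonist-mode cell screen: cells plated at 1500/well and incubated overnight at 37 °C, then exposed to library compounds for 90 min at 37 °C. Detection reagent was added for 30–60 min at room temperature, and luminescence was read.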
ATXN2 expr inh: reduces ATXN2 reporter expression in HEK-293 cells | HEK-293 ATXN2-luciferase reporter, luminescence, 24 h | Potency, µM (series often up to 57 µM), usual class: inhibitors | 360,000 tested, 0.72% active | AID 1745845; further: nearly all actives have a fitted effect of over 55% in size
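ATXN2-luciferase reporter cells (luciferase flanked by upstream and downstream ATXN2 gene portions) were treated 24 h at 37 °C with compounds at up to 57 uM. SteadyGlo luminescence gave expression; GF-AFC fluorescence gave viability.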
Hits are given with their value; . = inactive; ? = inconclusive; / = no result given; ! = not confirmed by another sample. Unless noted, the call rests on the fitted dose curve; in most records, active means well fitted curve in the direction sought with a large enough effect; inconclusive means small, poorly fitted or top-dose-only effect, or another doubt; inactive means no such curve, though single readings can be large; an effect the other way counts as inactive or inconclusive.

SMILES | HepG2 tox | S2 tox | D3 antag | TGFb SMAD3 inh | D3 ag | ATXN2 expr inh
O=C(NC1CCCCC1)Sc1ccc(Cl)cc1 | . | / | -90.6 | . | . | ?
Cc1ccccc1OCC(O)CN1CCCCC1 (configuration not stated) | . | . | . | . | . | ?
CCN(CC)CCCNC(=O)c1sc2nc3n(c(=O)c2c1C)CCCCC3 | . | / | / | . | . | /
COc1ccc(-c2nnc(NC(=O)c3ccc(F)cc3)o2)cc1 | . | 20µM | . | ? | . | .
O=C(Cn1nc(C(F)(F)F)c2c1CCCC2)Nc1cccc(Cl)c1 | . | ? | / | 11µM | . | ?
CC(C)C(c1nnnn1C(C)(C)C)N1CCOCC1 (configuration not stated) | . | . | -61.0 | . | . | .
O=S1(=O)CC(N2CCN(CC3CC3)CC2)CN1Cc1ccccc1 (configuration not stated) | . | . | -61 | . | . | .
O=C(c1cc(-c2ccccc2)nc2ccccc12)N1CCCC1 | . | . | . | . | . | .
CC(=O)N1CCCC(C)(C(=O)Nc2ccc3nc(C)ccc3c2)C1 (configuration not stated) | . | . | -52 | . | . | .
CCCN1C(C(=O)c2ccccc2)=C(OC(=O)c2ccc(F)cc2)c2ccccc2S1(=O)=O | . | / | / | 18µM | . | /
O=C(NCCCOc1cccc(CN2CCCCC2)c1)c1ccc(Cl)c(Cl)c1 | . | . | -98 | . | . | .
COc1ccc(OC)c(C(=O)c2c(N)c(-c3nc(-c4ccc(C)c(C)c4)cs3)c3ccccn23)c1 | . | . | / | . | . | .
O=C(CCCCn1c(=O)c2ccccc2n(Cc2ccccc2)c1=O)NC1CCN(Cc2ccccc2)CC1 | . | . | -58 | . | . | .
c1ccc(-c2ccccc2OCCCN2CCCCCC2)cc1 | . | ? | ? | . | . | /
O=[N+]([O-])c1cc(Br)c(O)c(/C=N/Nc2nnnn2-c2cccc3ccccc23)c1 | . | . | -85 | ? | . | .
CCOC(=O)c1c(C)oc2nc(C)nc(NCCCN3CCN(c4cccc(C)c4)C(C)C3)c12 (configuration not stated) | . | . | / | . | . | .
C1=C[C@@H]2CCN(Cc3ccccc3)Cc3cccc(c32)C1 | . | ? | ? | . | . | .
COc1ccc(OCC(=O)N2CCc3ccccc3C2)cc1 | . | . | . | . | . | /
CCOc1ccc(-n2c(C)cc(C(=O)CCl)c2C)cc1 | . | / | . | 13µM | . | 24µM
CCC1=C(c2ccc(C)cc2)S(=O)(=O)N=C1N1CCC(C(=O)NCc2ccc(C)cc2)CC1 | . | / | / | ? | . | /
COC(=O)N/N=C/c1cccnc1 | . | . | . | . | . | .
Cc1cccc(NC(=O)c2nc(S(C)(=O)=O)ncc2Cl)c1 | 20µM | ? | / | 7.94µM | . | ?
CCCC(=O)O[C@]1(C(=O)CC)CC[C@H]2[C@@H]3CCC4=CC(=O)CC[C@]4(C)[C@H]3[C@@H](O)C[C@@]21C | / | . | / | / | / | .
O=C(NCCCc1nc2ccccc2n1Cc1ccccc1F)c1ccco1 | . | . | / | ? | . | .
COCOc1cccc(CN2CCC(C)(Oc3ccc(C(C)=O)cc3)C2)c1 (configuration not stated) | . | . | . | . | . | .
SMILES | HepG2 tox | S2 tox | D3 antag | TGFb SMAD3 inh | D3 ag | ATXN2 expr inh
O=S1(=O)CC(N2CCN(CC3CC3)CC2)CN1Cc1ccc(F)cc1 (configuration not stated) | . | . | . | . | . | .
O=C1CC(c2ccccc2)CC(O)=C1C=NCc1ccccc1 (configuration not stated) | . | . | . | . | . | .
CCOC(=O)/C(=C\c1cccnc1)C(=O)c1cc(C(C)=O)c(Nc2ccccc2)s1 | . | 4.5µM | -130 | 2.8µM | . | 3.5µM
C(=C\c1ccccc1)/CN1CCN(C(c2cccs2)c2nnnn2-c2ccc3c(c2)OCCO3)CC1 (configuration not stated) | . | . | -79 | ? | . | .
O=C(CN1CCC(n2nnc3cc(F)ccc32)CC1)N1CCCc2ccccc21 | . | ? | -53.7 | . | . | .
c1ccc(CN2CCN(C3CCCSc4ccccc43)CC2)cc1 (configuration not stated) | . | . | -85 | . | . | .
C=CCNC(=S)Nc1sc2c(c1C(N)=O)CCCC2 | 11µM | . | ? | . | . | .
COc1cc(NC(=O)c2ccnc(N)c2)cc(C(=O)Nc2cccc(C(F)(F)F)c2)c1 | . | . | . | . | . | .
COc1ccc(F)c(CN2CCOc3ccc(CN4CCC(O)(c5cccnc5)CC4)cc3C2)c1 | / | . | / | / | / | /
COc1ccc(-c2nc3ccccc3n2Cc2ccc(Cl)cc2)cc1 | . | ? | / | 16µM | . | .
CCOC(=O)c1sc2nc(CSc3ccccc3)nc(N3CCC(C(N)=O)CC3)c2c1C | . | ? | . | ? | . | ?
Cc1ccccc1NC(=O)N1CCc2cc(S(=O)(=O)N3CCC(C)CC3)ccc21 | . | / | / | / | . | /
CCOc1ccc(NC(=S)N(CCCN2CCCC2)Cc2cccn2Cc2ccc(Cl)cc2)cc1 | . | . | . | . | . | .
Cc1nnc(NC(=O)c2ccc(S(=O)(=O)N(C)Cc3ccccc3)cc2)o1 | . | ? | -72.2 | . | . | .
CCOC(=O)[C@@H]1[C@H]2COc3cc(OC)ccc3[C@@H]2N2C(=O)N(c3ccc(Cl)cc3)C(=O)[C@]12C | . | . | . | . | 34 | .
O=C(NNC(=O)c1ccc(Cl)c([N+](=O)[O-])c1)c1ccncc1 | . | . | . | . | . | .
COc1ccc(CNC(=O)c2cnc(N3CCCC3)nc2C)cc1 | . | . | / | . | . | .
O=c1cc(-c2ccc(O)cc2)oc2cc(O)c(C3OC(CO)C(O)C(O)C3O)c(O)c12 (configuration not stated) | . | . | -64 | . | . | .
COc1cc(C=C2C(=O)C=CC2=O)ccc1O | / | / | -135.8 | / | . | 12.6µM
COc1cc(/C=N/NC(=O)c2ccc(Cn3cc([N+](=O)[O-])cn3)o2)cc(Br)c1O | . | . | . | 16µM | . | .
O=C(/C=C/c1cccc(F)c1)NC1CCN(Cc2ccccc2)CC1 | . | . | ? | ? | . | ?
CCC1(C2CCN(C(=O)c3ccccc3C)CC2)NC(=O)N(CCc2scnc2C)C1=O (configuration not stated) | / | . | / | / | / | /
O=C(Nc1ccc(C(F)(F)F)cc1)c1cc(S(=O)(=O)NC2CCCCC2)ccc1F | . | ? | / | 13µM | . | ?
O=C(CNCC1CCCCC1)Nc1ccc(OC(F)(F)F)cc1 | . | . | . | 16µM | . | .

Screening results from PubChem.
